Values joined by “and” are separate entries in the source; they are usually repeats but may differ in a detail not shown here. Equal entries are not always repeated. Structures can show the parent of a compound that is named as a salt. A number with no mark means an inactive call.
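Also: TDF is a line of transformed human dermal fibroblasts of mesenchymal origin.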

In the experiment the test system is HCC1569. In words: H1.0 immunofluorescence intensity relative to DMSO (% of DMSO); higher = stronger H1.0 induction, active = 140 or more. As to conditions: concentration: 10 µM; 24 h. Put shortly: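 Six fields per well were imaged at ×10 after the cells were fixed in 3.7% formaldehyde and stained with a rabbit anti-H1.0 antibody, an AlexaFluor 647 secondary and DAPI. The HCC1569 and TDF cells had been plated at 800 per well in 384-well plates (RPMI, 10% FBS) and treated in triplicate with compounds at 10 µM for 24 h at 37 °C. The values are the median of replicates of H1.0 nuclear intensity or cell number, as percent of the plate control. Smoothing for positional effects was applied to HCC1569 data.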
As for `NCC1OC(OC2C(CO)OC(OC3C(O)C(N)CC(N)C3OC3OC(CO)C(O)C(O)C3N)C2O)C(N)C(O)C1O.O=S(=O)(O)O` (stereo not given) [Paromomycin sulfate], the H1.0 immunofluorescence intensity is 101. To `C=CC(=O)c1ccc2ccccc2c1` belongs 113; to `CC1OC(OC2C(Oc3cc(O)c4c(c3)OC(c3ccc(O)cc3)CC4=O)OC(CO)C(O)C2O)C(O)C(O)C1O` (stereo not given) [Naringin], 86.1; to `O.Oc1cc(O)c2c(c1)OC(c1ccc(O)c(O)c1)C(O)C2` (single isomer, unassigned; (+)) [(+)-Catechin Hydrate], 91.7. Regarding `CCCCCCCCCC(=O)NC(CN1CCOCC1)C(O)c1ccccc1.Cl` (racemic), the H1.0 immunofluorescence intensity is 109. Regarding `O=c1[nH][nH]c2nnc(-c3c(-c4ccccc4)nn4ccccc34)cc12` [ERK Inhibitor II,                   Negative control], the H1.0 immunofluorescence intensity is 122. Consider `O=C1NC(C(=O)O)CS1` (stereo not given) [Procysteine], for which the H1.0 immunofluorescence intensity was 98.1. Take `Cc1ccc2c(c1)C(N1CCN(C)CC1)=Nc1cccnc1N2`: the H1.0 immunofluorescence intensity was 99. On to `COC(=O)C1=C(C)NC(C)=C(C(=O)OCCN2CCN(C(c3ccccc3)c3ccccc3)CC2)C1c1cccc([N+](=O)[O-])c1` (stereo not given) [Manidipine], for which the H1.0 immunofluorescence intensity was 111. Regarding `COc1c2occc2cc2ccc(=O)oc12` [Xanthotoxin], the H1.0 immunofluorescence intensity was 103.

Consider `Cc1cc(Cc2cc(C)cc(C(C)(C)C)c2O)c(O)c(C(C)(C)C)c1`, for which the H1.0 immunofluorescence intensity was 90.7 and 88.8. For `CCC12CCCN3CCc4c(n(c5ccccc45)C(O)(C(=O)OC)C1)C32` (stereo not given) [Vincamine], the H1.0 immunofluorescence intensity is 86.2. Consider `CCCCCN(C)CCC(O)(P(=O)(O)O)P(=O)(O)O` [Ibandronate], for which the H1.0 immunofluorescence intensity was 97.2. Take `NC(=O)N1c2ccccc2C=Cc2ccccc21` [Carbamazepine]: the H1.0 immunofluorescence intensity was 97. To `CCOC(=O)c1ncn2c1CN(C)C(=O)c1cc(F)ccc1-2` [Flumazenil] belongs 93.6; to `CCCCCCCCCCCC=CCCCCCC(=O)O` [7(Z)-Nonadecenoic acid], 96.9.

In the case of `CC(=O)CCCCn1c(=O)c2c(ncn2C)n(C)c1=O` [Pentoxifylline], the H1.0 immunofluorescence intensity is 105. To `CCCCCCCCC=CCCCCCCCCOCC(COP(=O)([O-])OCC[N+](C)(C)C)OC(C)=O` (stereo not given) belongs 98.3; to `CC(C)c1cc(C(C)C)c(-c2csc(N(CCN(C)C)Cc3cccnc3)n2)c(C(C)C)c1`, 146 (active); to `COc1cc(Cc2cnc(N)nc2N)cc(OC)c1OC` [Trimethoprim], 107. To `CC(=O)OC1(C(C)=O)CCC2C3C=C(C)C4=CC(=O)CCC4(C)C3CCC21C` (stereo not given) [Megestrol Acetate] belongs 104; to `NC1CCN(c2nc3c(cc2F)c(=O)c(C(=O)O)cn3-c2ccc(F)cc2F)C1` (stereo not given) [Tosufloxacin], 104; to `CN1CCN(C2Cc3ccccc3Sc3ccc(Cl)cc32)CC1.O=C(O)C=CC(=O)O` (stereo not given), 145 (active). Turning to `O=C(NCCO[N+](=O)[O-])c1cccnc1` [Nicorandil], the H1.0 immunofluorescence intensity is 107. Regarding `CCCCCCCCCCCCCCCC(=O)NC(CN1CCOCC1)C(O)c1ccccc1` (racemic), the H1.0 immunofluorescence intensity was 102.

Consider `O=C(O)/C=C/c1ccc(O)c(O)c1` [Caffeic acid], for which the H1.0 immunofluorescence intensity is 96.2. To `CC(C)(C)NCC(O)COc1nsnc1N1CCOCC1` (stereo not drawn) [S(-)-Timolol maleate] belongs 110; to `Cc1ccc(C(=O)c2ccc(CC(=O)O)n2C)cc1` [Tolmetin], 104. Take `CC1C(=O)OC2C(O)C34C5CC(C(C)(C)C)C36C(OC(=O)C6O)OC4(C(=O)O5)C12O` (stereo not given) [Ginkgolide B]: the H1.0 immunofluorescence intensity was 82.4. Turning to `Nc1ccc2ncnc(NCCc3ccc(Oc4ccccc4)cc3)c2c1` [NF-kB Activation Inhibitor], the H1.0 immunofluorescence intensity is 164 (active).

With `Nc1c2c(nc3ccccc13)CCCC2O.O=C(O)C=CC(=O)O` (stereo not given) [Hydroxytacrine maleate], the H1.0 immunofluorescence intensity was 83.4. Consider `CC1=CC(=O)C(C(C)C)=CC1=O` [Thymoquinone], for which the H1.0 immunofluorescence intensity is 93.3.

As for `CCCCCC=CC=CC(O)CCCCCCCC(=O)O` (racemic), the H1.0 immunofluorescence intensity is 97. For `COc1cc(C(=O)c2ccc3ncccc3c2)cc(OC)c1OC` [quinolin-6-yl(3,4,5-trimethoxyphenyl)methanone], the H1.0 immunofluorescence intensity was 167 (active). Consider `CC(=O)O.NC(=NCCCC(N)C(=O)O)NO` [NG-Hydroxy-L-arginine acetate], for which the H1.0 immunofluorescence intensity was 89.2. To `O=C(O)c1ccc(SC2=NS(=O)(=O)c3ccccc32)cc1` [4-((1,1-dioxidobenzo[d]isothiazol-3-yl)thio)benzoic acid] belongs 98.7; to `COc1cc(=O)n(C)c2c(OCC(O)C(C)(C)O)cccc12` (stereo not given) [Foliosidine], 93.7; to `[N-]=[N+]=Nc1ccc(C(=O)CSCC(NC(=O)CCC(N)C(=O)O)C(=O)NCC(=O)O)cc1` (stereo not drawn) [S-(p-Azidophenacyl)glutathione], 79.9. In the case of `CCCCCCCCCCCCCCCC(O)C(CO)NC(=O)CCCCCCC` (stereo not given) [C8 Dihydroceramide], the H1.0 immunofluorescence intensity was 108. In the case of `CCCCCC#CCC#CCC#CCC#CCCCC(=O)O` [5,8,11,14-Eicosatetraynoic acid], the H1.0 immunofluorescence intensity was 103.

(Values after the supplement of paper PMC7156485.)
